Most compounds without a hit are left out; they make up all but 12% or so of the library.
G9a block = inhibitors of human histone lysine methyltransferase G9a | Q96KQ7 | G9a H3K9 monomethylation, AlphaScreen, 2 h | Potency, µM (doses to about 102 µM), hits mostly inhibitors | 350,000 compounds, 8.8% hits | AID 504332; also: nearly all actives have a fitted effect of over 75% in size
Target sequence (Q96KQ7 913-1193 limits assumed): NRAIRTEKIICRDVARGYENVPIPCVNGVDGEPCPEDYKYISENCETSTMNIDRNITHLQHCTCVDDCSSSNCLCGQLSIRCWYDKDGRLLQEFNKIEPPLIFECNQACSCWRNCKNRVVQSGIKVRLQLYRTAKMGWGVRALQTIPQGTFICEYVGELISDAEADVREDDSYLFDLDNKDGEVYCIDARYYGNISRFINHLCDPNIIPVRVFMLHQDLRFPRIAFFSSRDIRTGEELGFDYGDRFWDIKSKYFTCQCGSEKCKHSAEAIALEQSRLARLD
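G9a (20 nM) was preincubated 15 min with compound, then reacted 2 h at room temperature with 500 nM biotin-H3K9 peptide and 20 µM SAM. Monomethyl-H3K9 detected by AlphaScreen using anti-H3K9me1 antibody.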
Sfp inh = blocks B. subtilis Sfp PPTase activity; Potency, µM, actives largely listed as inhibitors; AID 1490; Q9F4F7; Biochemical Sfp PPTase activity, qHTS; 310,000 compounds, 3.5% hits;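 also: the enzyme is Sfp with the accession as filed and its product quenches rhodamine fluorescence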
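Buffer: 50 mM Hepes-Na pH 7.6, 10 mM MgCl2, 0.01% Nonidet P-40, 0.01% BSA. Enzyme 15 nM, pre-exposed to compound 15 min; substrates then added and fluorescence change tracked over 30 min.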
HP1b binding inh = HP1-beta chromodomain-methylated histone interaction inhibition | P83916 | 390,000 compounds, 0.56% hits | Potency, µM (titrated, usually from 114 µM), actives largely listed as inhibitors | AlphaScreen HP1-beta / biotin-H3K9me3 peptide binding; also: nearly all actives have a fitted effect of over 70% in size
Target sequence (P83916 whole entry, looked up): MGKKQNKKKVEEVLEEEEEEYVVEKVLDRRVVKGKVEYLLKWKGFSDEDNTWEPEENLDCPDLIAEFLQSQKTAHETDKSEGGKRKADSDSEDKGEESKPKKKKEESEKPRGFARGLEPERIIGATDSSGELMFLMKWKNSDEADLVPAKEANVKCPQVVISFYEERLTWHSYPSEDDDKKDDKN
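Compound inhibition of the preformed complex between 50 nM HP1-beta and 50 nM biotinylated H3K9me3 peptide was read by AlphaScreen. Buffer was PBS pH 7.4 with 0.01% Tween-20. Incubations ran 30 min at room temperature, with 10 ug/mL donor/acceptor beads.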
BAZ2B inh = BAZ2B (human) inhibition; AlphaScreen BAZ2B-H3K14Ac peptide displacement; Potency, µM (top dose mostly 114 µM), most hits filed as inhibitors; 360,000 compounds, 4.4% hits; AID 504333; also: nearly all actives have a fitted effect of over 60% in size
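Inhibition is scored as reduced AlphaScreen emission. The BAZ2B/b-H3(5-23)K14Ac complex (50 nM each) in PBS pH 7.4, 0.01% Tween-20 meets compound (up to 110 uM) for 30 min at RT before bead addition.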
PLK1 PBD block = blocks phosphopeptide binding to human PLK1 polo-box domain | Potency, µM, usual class: inhibitors | P53350 | 360,000 compounds, 2.8% hits | AID 720504 | Plk1 PBD binding of FITC phosphopeptide, fluorescence polarization; also: series mostly up to about 57 µM; nearly all actives have a fitted effect of over 65% in size
JMJD2A Tudor inh = JMJD2A Tudor domain (human) inhibition. AlphaScreen JMJD2A-Tudor / H3K4me3 peptide binding. 390,000 compounds, 4.4% hits. Potency, µM (highest dose often 114 µM), usual class: inhibitors. AID 504339; also: nearly all actives have a fitted effect of over 50% in size
A number is an active result; . = inactive; ? = inconclusive; / = no result given; [ ] = remark or other dose. Calls follow the shape of the dose curve; as a rule, active = well fitted curve in the direction sought with a large enough effect; inconclusive = small, poorly fitted or top-dose-only effect, or another doubt; inactive = no such curve, though single readings can be large; an effect the other way counts as inactive or inconclusive.

SMILES | G9a block | Sfp inh | HP1b binding inh | BAZ2B inh | PLK1 PBD block | JMJD2A Tudor inh
CN1c2cc3c(cc2N=C(c2ccc(C(=O)O)cc2)c2ccccc21)C(C)(C)CCC3(C)C | / | . | / | / | / | /
O=C(CC(c1ccccc1)c1ccco1)Nc1nccs1 (stereo not given) | 50.1µM | . | . | ? | . | .
CSc1nnc(-c2cccn(Cc3cccc(Cl)c3)c2=O)o1 | . | . | . | . | . | .
CCCCN1CCc2c([nH]c3c(C)cccc23)C1=O | . | . | ? | . | 3.4µM | 20µM
Cn1c(N/N=C/c2cccs2)cc(=O)n(C)c1=O | 50.1µM | . | . | . | . | .
COc1ccc(C2CC(c3ccccc3)Oc3ccc(C(C)(C)C)cc32)cc1 (stereo not given) | / | . | . | / | / | .
O=C(CNC(=O)c1ccccn1)N=Nc1c(O)[nH]c2ccccc12 | . | . | . | . | . | .
COc1ccc(C(=O)Oc2c(Sc3ccccc3)c(C)nn2-c2ccccc2)c(OC)c1 | . | / | . | . | / | .
CCOC(=O)c1ccc(N2C(=O)CC(C(=O)OC)=C2C)cc1 | . | . | . | . | ? | .
O=C(Cc1ccc(S(=O)(=O)N2CCOCC2)s1)NCC1CCCCC1 | . | . | . | ? | . | .
COc1cc(C2c3c([nH]c(=O)[nH]c3=O)Nc3ccc4ccccc4c32)cc(OC)c1OC (stereo not given) | ? | 56µM | 71µM | 56µM | ? | ?
CC1(C)Cc2c(sc(NC(=O)c3ccccc3)c2C(=O)O)CO1 | 45µM | . | . | . | 13µM | .
Cc1ccccc1-c1nn(-c2ccc(F)cc2F)cc1CNCCN(C)C | . | . | . | ? | . | ?
O=C1C(=O)C(c2ccc(O)cc2O)Oc2cc(O)cc(O)c21 (stereo not given) | / | / | ? | / | / | 14µM
Cn1c(NC(=O)c2ccccc2)c(-c2ccccn2)c(=O)c2ccccc21 | ? | . | . | . | . | 31.6µM
CCOC(=O)C(Cc1ccccc1)C(=O)Nc1ccc(NC(=O)C(Cc2ccccc2)C(=O)OCC)cc1 (stereo not given) | . | . | . | . | . | .
Cc1cn([C@@H]2C[C@H](N=[N+]=N)[C@H](CO)O2)c(=O)[nH]c1=O | .[21.5 µM] | . | / | / | / | /
COC(=O)c1c(-c2cccs2)csc1NC(=O)COc1ccc(C(C)(C)C)cc1 | 3.98µM | / | . | . | / | .
COc1cccc(NC(=O)COC(=O)c2ccccc2C(=O)N(C)c2ccccc2)c1 | .[12.7 µM] | / | . | . | . | .
CN1C(=O)Cc2cc([S+](=O)([O-])N3CCN([S+](=O)([O-])c4c(F)cccc4F)CC3)ccc21 | / | / | / | / | / | .
COc1ccc(N2CCN(c3csc4ccccc4c3=O)CC2)cc1 | ? | / | . | 40µM | / | 40µM
CCn1c(/C=C2\C(=O)N(C)c3ccccc32)nc2ccccc2c1=O | . | . | . | 56.2µM | . | ?
COc1ccc(CCNC(=O)c2ccc(CNS(=O)(=O)c3ccc(C(C)(C)C)cc3)cc2)cc1OC | . | . | . | . | . | .
COc1cc(C)c(NC(=O)C(=S)NCCc2ccccc2)cc1C | ? | 16µM | ? | . | 12µM | .
COCCn1nnnc1C(c1cccs1)N1CCN(c2cc(C)ccc2C)CC1 (stereo not given) | .[12.7 µM] | . | . | . | . | 79.4µM
SMILES | G9a block | Sfp inh | HP1b binding inh | BAZ2B inh | PLK1 PBD block | JMJD2A Tudor inh
CCOC(=O)C1=C(N)N2C(=O)CSC2=C(C(=O)OC)C1 | 50µM | 56µM | . | ? | . | .
Cc1ccc(Cc2c(C)nc3nc(SCC(=O)NC(C)c4ccccc4)nn3c2C)cc1 (stereo not given) | . | / | . | . | / | .
CCC(CO)Oc1cc(NCc2ccccc2F)c2ncn(C(C)C)c2c1 (stereo not given) | .[2.33 µM] | / | . | ? | . | ?
COc1ccc(C2CC(c3ccccc3)Oc3cc(OC)c(OC)c(OC)c32)cc1 (stereo not given) | / | . | . | / | / | .
Cc1ccc2nc3c(cc(C(=O)NCC4CCCO4)c(=N)n3C(C)C)c(=O)n2c1 (stereo not given) | . | / | . | . | / | .
Cc1ccc(NC(=O)Nc2nnc(N(C)C3CCCCC3)s2)c(Cl)c1 | . | / | . | . | / | .
O=C(NCc1ccccn1)C(=O)NCC1OCCN1S(=O)(=O)c1ccc(Cl)cc1 (stereo not given) | . | . | . | . | . | .
CCOC(=O)c1cc(S(=O)(=O)NC2CCN(C(=O)OCC)CC2)cn1C | 50.1µM | . | . | . | . | .
Cc1ccc(C)c(N2CCN(CCCNC(=O)c3nnc(Cc4ccc(F)cc4Cl)o3)CC2)c1 | ? | / | . | ? | / | ?
CC(C)c1ccc(S(=O)(=O)c2ccc(NN)cc2)cc1 | 10µM | . | . | . | . | .
CC(C)(C)C1=CC=C(C(C)(C)C)C(=O)C1=O | 2.24µM | 1.58µM | / | . | / | /
CC(C)N(C(C)C)S(=O)(=O)c1ccc(NN)nc1 | .[12.7 µM] | 79.4µM | . | . | . | .
CCC(C)C(=O)Nc1nnc(CCc2ccccc2)s1 (stereo not given) | / | . | . | . | 23.8µM | 70.8µM
CSc1nc(Nc2ccc(C)cc2)c(C#N)c(-c2ccccc2)n1 | . | / | . | . | / | .
Cc1ccc(C(=O)N2CCc3cc(CNC(=O)CCc4ccccc4)ccc32)cc1 | . | / | . | . | / | .
Cc1cc2c(s1)c1cnn(Cc3ccc(C)c(F)c3F)c(=O)c1n2C | / | / | / | / | / | .
CC(C)(C)c1ccc(C(=O)NCC(=O)NCC(C)(C)N2CCOCC2)cc1 | . | / | . | . | . | .
CC(=O)[C@@H]1[C@H]2[C@H](C(=O)[C@H]3OC[C@@H]2O3)[C@H]2C=Cc3ccccc3N21 | / | 45µM | / | / | / | /
O=C(CCCOc1ccccc1)Nc1ccc(S(=O)(=O)N2CCOCC2)cc1 | . | . | . | . | . | .
O=C(NCCc1ccccc1)C1CCN(Cc2cc3ccccc3n2Cc2cccc(Cl)c2)CC1 | . | / | . | . | / | .
COC(=O)C1=C(C(=O)OC)[C@@H]2N(C)c3ccc(OC)cc3[C@@]23C[C@@H](C(=O)OC)N(C(=O)c2cccs2)C3=N1 | 39.8µM | . | ? | 50.1µM | . | ?
CCOC(=O)c1ccc(Nc2nc(N)c3cc(OC)c(OC)cc3n2)cc1 | . | 79µM | . | . | . | .
CCOC(=O)c1ccc(-c2ccc3ncnc(NCc4cccs4)c3c2)o1 | / | / | / | / | / | .
CCC(OC(=O)c1cccs1)C(=O)NCc1ccc(C)cc1 (stereo not given) | . | . | . | . | . | .
OC[C@@H]1CN(Cc2ccccc2)C[C@H](n2ccc3c(N4CCCC4)ncnc32)O1 | / | / | / | / | . | /
O=C(CC1OC(=O)c2ccccc21)NNC(=O)c1ccc(F)cc1 (stereo not given) | .[12.7 µM] | / | . | . | . | .
CC[N+](C)(CC)CC(=O)OCC1C(C)C=C(C)CC1C (stereo not given) | ? | 89µM | . | . | . | ?
C/C(=N\Nc1nc(C)cc(=O)[nH]1)C1CC1 | 7.9µM | 40µM | . | . | . | 18µM
